# The whole screen tested about 290,000 compounds, of which about 2,700 (0.93%) were called active.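 Rule for the calls: active = inhibition above the screen-wide mean plus 3 SD, computed separately per campaign (cut at about 16% in these data); inactive = the rest.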 Shown is part of a subset that was picked to be rich in actives. Square brackets hold non-standard residues; d marks the D form. Peptide text beside a SMILES is read from it. * marks the point of attachment. PhAc = O=C(Cc1ccccc1)*
# Test system: Heat shock protein HSP 90 (rabbit reticulocyte lysate; luciferase refolding)
# Assay: HSP90 inhibitors, primary screen, cell lysate, luminescence (AID 1789);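 note: 0% = DMSO wells and 100% = 60 µM geldanamycin wells; inhibitors lower the luminescence because luciferase stays unfolded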
# Conditions: 3 h, at 5.6 µM, active compounds read high
row,Compound,inhibition
1,COc1ccc(-n2ncc3c2CC(C)(C)CC3NC(=O)CCc2c(C)nn(C)c2C)cc1 (configuration not stated),-4.92% (inactive)
2,O=C(Nc1cccc(S(=O)(=O)Nc2ccc(Cl)cc2)c1)c1ccc2c(c1)OCCO2,-6.31% (inactive)
3,CC(=O)Nc1nc(C)c(-c2csc(Nc3ccc(S(N)(=O)=O)cc3)n2)s1,-0.54% (inactive)
4,CCOC(=O)c1c(-c2ccc(C)cc2)csc1/N=C(\C)C1=C(O)c2ccccc2C1=O,-2.27% (inactive)
5,Cc1cccc(N(C)C(=O)CN2C(=O)COc3ccc(S(=O)(=O)N4CCCCCC4)cc32)c1,2.46% (inactive)
6,COc1ccc(N2C(=O)NC(NS(=O)(=O)c3ccc(Cl)cc3)(C(F)(F)F)C2=O)cc1 (configuration not stated),1.44% (inactive)
7,Oc1ccc2ccccc2c1N=Nc1nccs1,16.9% (active)
8,Cc1nc(-c2ccc(NC(=O)c3cccs3)cc2)cs1,27.1% (active)
9,CCc1c(C)sc(NC(=O)/C=C/c2ccc3c(c2)OCO3)c1C(=O)OC,-8.23% (inactive)
10,CC(C)C[C@@H](NC(=O)[C@H]1CCCN1C(=O)Cc1ccccc1)C(N)=O (PhAc-[dP]-[dL]-NH2),-3.77% (inactive)
11,CCCCNC(=S)NNC(=O)c1cc(C)on1,-1.37% (inactive)
12,CCCCCNC(=O)c1cccnc1SCC(=O)Nc1ccccc1OC,0.66% (inactive)
13,Cc1nc2cc3c(cc2s1)OCO3,5.26% (inactive)
14,COC(CNC(=O)c1ccc2c(c1)ncn2-c1cc(C)cc(C)c1)OC,-2.44% (inactive)
15,COc1cccc(C(=O)NNC(=O)/C=C/c2ccccc2)c1,-8.89% (inactive)
16,COc1ccc(C(=O)Nc2ccccc2C(=O)NCc2ccco2)cc1,-2.57% (inactive)
17,Cc1cc(C2=NNC(=Nc3ccc(S(=O)(=O)N4CCOCC4)cc3)SC2)c(C)n1CC1CCCO1 (configuration not stated),1.56% (inactive)
18,O=C(O)c1cccc(N=NN2CCCCCC2)c1,37.5% (active)
19,COC(=O)[C@@H](Cc1ccccc1)NC(=O)NCCc1ccccc1,5.73% (inactive)
20,CC(NCc1cccs1)C(=O)Nc1cc(Cl)cc(Cl)c1 (configuration not stated),3.33% (inactive)
21,C=Cn1cc[n+](CC(=O)c2ccc(OC)c(OC)c2)c1,9.58% (inactive)
22,O=C(Nc1ccn(Cc2ccccc2)n1)c1cccc(F)c1,11.1% (inactive)
23,COc1ccc(CCNC(=O)C(=O)NCC2OCCN2S(=O)(=O)c2ccc(OC)c(C)c2)cc1 (configuration not stated),3.33% (inactive)
24,CC1(C)SC2C(NC(=O)COc3ccccc3)C(=O)N2C1C(=O)O (configuration not stated),-3.05% (inactive)
25,CCc1ccccc1NC(=O)[C@@H]1CCC(=O)N1C1OC(=O)c2c1ccc(OC)c2OC (some centres not stated),-1.1% (inactive)
26,COc1ccc(CNS(=O)(=O)c2cc(-c3cc(C)no3)ccc2C(C)C)cc1,6.8% (inactive)
27,COc1ccc(N=Nc2c(-c3ccc(OC)cc3)[nH]oc2=O)cc1,0.28% (inactive)
